The supplement of paper PMC10646978
± gives the standard deviation.

Legend:
Conditions in all cases: modulator concentration 10 µM
[1] = test system: RAW-Dual (murine macrophage reporter line); experiment: NF-kB reporter (SEAP) activity fold change vs agonist alone; higher = enhanced NF-kB activity
In short: (§1)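 RAW-Dual murine macrophage reporter cells were plated at 50 000 per well in 384-well plates, pin-transferred compound to 10 μM final, and pre-incubated for 1 hour at 37 °C before a PRR agonist was added and the cells incubated overnight. NF-κB activity was read from supernatant SEAP with QUANTI-Blue at 620 nm absorbance, and IRF activity from Lucia luciferase with QUANTI-Luc by luminescence. Each signal was expressed as fold change by dividing by the mean agonist-only control on the same plate. Two replicate plates were averaged, with errors obtained by propagation.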

[2] = test system: RAW-Dual (murine macrophage reporter line); experiment: IRF reporter (Lucia luciferase) activity fold change vs agonist alone; higher = enhanced IRF activity
In short: as §1

[3] = test system: RAW-Dual (murine macrophage reporter line); experiment: viability score (confluency relative to resting cells, overnight) (fraction); higher = more viable, active = viable (0.7 or more)
In short: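 RAW-Dual macrophages in 384-well plates were treated overnight with compound at 10 μM final. IncuCyte imaging recorded confluency, and IncuCyte software built two confluency masks across every imaged well. The viability score expresses confluency relative to resting cells and was judged against a cutoff, which a compound met only if both masks exceeded 70% of resting cells.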

[4] = agonist: CpG ODN 1826 0.5 ug/mL

| Structure (SMILES) | NF-kB reporter [1, 4] | NF-kB reporter ([1]; agonist: LPS 0.1 ug/mL) | NF-kB reporter ([1]; agonist: MPLA […]) | IRF reporter ([2]; agonist: 3'3'-cGAMP 10 ug/mL) | IRF reporter ([2]; agonist: LPS 0.1 ug/mL) | IRF reporter ([2]; agonist: MPLA […]) | viability score [3] |
| --- | --- | --- | --- | --- | --- | --- | --- |
| Cc1c(Cl)cccc1Nc1ccccc1C(=O)O | 1.16 ± 0.17 | 1.14 ± 0.3 | 0.887 ± 0.052 | 0.938 ± 0.043 | 1.34 ± 0.26 | 1.13 ± 0.28 | 1 (active) |
| CCN(CC)CCOC(=O)C(Cc1cccc2ccccc12)CC1CCCO1.O=C(O)C(=O)O (configuration not stated) | 0.672 ± 0.21 | 1.05 ± 0.061 | 0.998 ± 0.11 | 0.491 ± 0.026 | 1.12 ± 0.2 | 1.27 ± 0.13 | 0.977 (active) |
| Clc1ccc(CN2CCN(CCn3ccnc3-c3ccccc3)CC2)cc1 | 0.584 ± 0.055 | 1.29 ± 0.12 | 1.37 ± 0.2 | 0.841 ± 0.042 | 1.27 ± 0.086 | 1.13 ± 0.22 | 0.993 (active) |
| Cc1cc2ncc3c(n2n1)CCN(C(=O)c1cnoc1C)C3 | 0.857 ± 0.037 | 0.964 ± 0.077 | 1.02 ± 0.055 | 0.972 ± 0.045 | 1.11 ± 0.25 | 1.21 ± 0.43 | 0.896 (active) |
| Br.O=S(=O)(c1ccc(-c2csc(Nc3cccc4ccccc34)n2)cc1)N1CCOCC1 | 0.907 ± 0.077 | 1.01 ± 0.089 | 1 ± 0.061 | 0.769 ± 0.053 | 1.25 ± 0.08 | 1.12 ± 0.32 | 1 (active) |
| CCOCCn1c(N2CCCN(C)CC2)nc2ccccc21 [Prestw-1274] | 0.77 ± 0.17 | 1.24 ± 0.17 | 1.03 ± 0.08 | 1.01 ± 0.027 | 1.19 ± 0.21 | 1.44 ± 0.15 | 0.996 (active) |
| CC1Cc2ccccc2N1C(=O)c1cc2n(n1)CCCO2 (configuration not stated) | 0.962 ± 0.076 | 0.949 ± 0.06 | 1.09 ± 0.12 | 0.903 ± 0.054 | 1.39 ± 0.082 | 1.44 ± 0.15 | 0.985 (active) |
| COc1ccc(NC(=O)CCn2nc(C)nc2C)cc1 | 1.04 ± 0.099 | 1.07 ± 0.085 | 0.963 ± 0.12 | 0.961 ± 0.049 | 1.09 ± 0.068 | 1.01 ± 0.12 | 1 (active) |
| O=c1sn(-c2cccc3ccccc23)c(=O)n1Cc1ccccc1 | 0.647 ± 0.1 | 0.501 ± 0.15 | 0.653 ± 0.044 | 0.473 ± 0.016 | 0.441 ± 0.14 | 0.81 ± 0.12 | 0.181 (inactive) |
| COc1ccc(CC(=O)N2CCC(N3CCC(OC)CC3)CC2)cc1OC | 0.965 ± 0.063 | 1.09 ± 0.087 | 0.893 ± 0.041 | 0.949 ± 0.05 | 1.02 ± 0.11 | 1.08 ± 0.35 | 0.974 (active) |
| Cc1cc2c(s1)Nc1ccccc1N=C2N1CCN(C)CC1 | 0.278 ± 0.057 | 1.03 ± 0.36 | 0.929 ± 0.056 | 0.819 ± 0.049 | 1.16 ± 0.37 | 0.974 ± 0.075 | 1 (active) |
| O=C(CCC1CCCC1)Nc1cccc(F)c1 | 0.986 ± 0.059 | 1.08 ± 0.12 | 0.959 ± 0.029 | 0.999 ± 0.045 | 1.03 ± 0.091 | 1.12 ± 0.25 | 1 (active) |
| Cc1c(C(=O)Nc2cccc3ccccc23)cccc1[N+](=O)[O-] | 0.854 ± 0.25 | 1.2 ± 0.12 | 1.04 ± 0.18 | 0.807 ± 0.034 | 1.22 ± 0.22 | 1.41 ± 0.42 | 0.633 (inactive) |
| O=C(NCC#CCOc1cccc(C(F)(F)F)c1)Nc1c(F)cccc1F | 0.921 ± 0.077 | 1.13 ± 0.12 | 0.922 ± 0.045 | 0.994 ± 0.051 | 1.07 ± 0.17 | 1.15 ± 0.39 | 1.01 (active) |
| O=C(CSc1ncnc2c(-c3ccccc3)c[nH]c12)NCc1ccc(Cl)cc1 | 1.18 ± 0.059 | 1.13 ± 0.089 | 0.796 ± 0.035 | 1.25 ± 0.064 | 1.18 ± 0.093 | 1.24 ± 0.26 | 0.99 (active) |
| CCOc1ccc2nc(N(CCCN(C)C)C(=O)c3ccc(Br)s3)sc2c1.Cl | 0.164 ± 0.014 | 0.836 ± 0.076 | 0.855 ± 0.13 | 0.406 ± 0.1 | 1.14 ± 0.071 | 0.533 ± 0.083 | 0.0434 (inactive) |
| C=CC(=O)Nc1cccc(Nc2nc(Nc3ccc(N4CCN(C(C)=O)CC4)cc3OC)ncc2C(F)(F)F)c1 | 0.634 ± 0.16 | 0.662 ± 0.035 | 0.977 ± 0.086 | 0.0805 ± 0.0073 | 0.438 ± 0.14 | 0.406 ± 0.04 | 0.926 (active) |
| COc1ccccc1OCCNCC(O)COc1cccc2[nH]c3ccccc3c12 (configuration not stated) | 0.0926 ± 0.0072 | 0.894 ± 0.057 | 0.892 ± 0.084 | 1.26 ± 0.086 | 1.53 ± 0.11 | 1.53 ± 0.16 | 0.957 (active) |
| O=S1(=O)N=C(NN=Cc2ccccc2O)c2ccccc21 | 1 ± 0.081 | 0.95 ± 0.14 | 1.1 ± 0.12 | 1 ± 0.049 | 1.25 ± 0.16 | 1.46 ± 0.25 | 1.03 (active) |
| COc1ccc2ccccc2c1C=C1SC(=S)N(CC(=O)O)C1=O | 1.05 ± 0.081 | 1 ± 0.12 | 1 ± 0.099 | 0.988 ± 0.053 | 1.34 ± 0.27 | 1.52 ± 0.4 | 1.04 (active) |
| CC(C)c1ccc(N(CC(=O)NCCSCc2ccc(Cl)cc2)S(C)(=O)=O)cc1 | 0.597 ± 0.058 | 0.909 ± 0.076 | 0.918 ± 0.08 | 0.588 ± 0.04 | 1.14 ± 0.066 | 1.07 ± 0.13 | 1.01 (active) |
| COC(=O)C1=C(C)N(c2ccc(F)cc2)C(=O)C1 | 1 ± 0.092 | 0.811 ± 0.08 | 0.813 ± 0.071 | 0.516 ± 0.025 | 0.865 ± 0.068 | 0.505 ± 0.065 | 1.01 (active) |
| COc1cc2nc(N3CCN(C(=O)C4COc5ccccc5O4)CC3)nc(N)c2cc1OC (configuration not stated) [Prestw-858] | 0.138 ± 0.011 | 0.961 ± 0.071 | 1.34 ± 0.15 | 0.248 ± 0.012 | 1.19 ± 0.075 | 1.29 ± 0.13 | 0.953 (active) |
| Cc1ccc(N2C(=O)C(=CC3CC=CCC3)SC2=S)cc1 (configuration not stated) | 0.652 ± 0.054 | 0.835 ± 0.039 | 0.817 ± 0.076 | 0.397 ± 0.022 | 1.04 ± 0.075 | 0.963 ± 0.1 | 0.973 (active) |
| Cc1[nH]c(/C=C2\C(=O)Nc3ccccc32)c(C)c1CCC(=O)O | 0.716 ± 0.18 | 0.853 ± 0.11 | 0.812 ± 0.048 | 0.618 ± 0.021 | 0.956 ± 0.24 | 0.98 ± 0.18 | 0.993 (active) |
| Cc1ccc(-c2cc(-c3ccccc3)nc(NN=Cc3ccc(F)cc3)n2)cc1 | 0.961 ± 0.17 | 1.23 ± 0.1 | 0.988 ± 0.13 | 1.02 ± 0.051 | 1.15 ± 0.11 | 1.48 ± 0.27 | 0.959 (active) |
